Each structure is given as a SMILES string. “And” between values parts separate entries of the source, which are not always exact repeats. Equal entries are not always repeated. Inconclusive results are not listed. More than one record can exist for a structure, and the calls need not agree. The source made the active and inactive calls. Unless noted, the call rests on the fitted dose curve; in most records, active means well fitted curve in the direction sought with a large enough effect in the repeat runs; inconclusive means weak or mixed curves; inactive means no such curve, though single readings can be large; an effect the other way counts as inactive or inconclusive.

The nature of experiment [1]: qHTS assay to identify small molecule agonists of the endoplasmic reticulum stress response signaling pathway (AID 1159516; active means well fitted activation curve with a large enough effect in the signal ratio in the repeat runs, not every such curve was filed as active; the % refers to the signal ratio; further: potency means the concentration at half of the fitted maximal effect). A digest of the protocol: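 An ESRE-bla HeLa cell assay: compounds were pin-transferred from DMSO onto overnight-plated cells and left 5 hr at 37 C. Substrate was then loaded for 2 hr at room temperature before reading fluorescence at 460 nm and 530 nm.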
For orientation: Quantitative high-throughput screening tests each substance at several concentrations.

The nature of experiment [2]: qHTS assay to identify small molecule agonists of the endoplasmic reticulum stress response signaling pathway - cell viability counter screen (AID 1159517; calls by dose curve;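 further: HeLa cells carrying an ER stress response element beta-lactamase reporter; series mostly up to about 61 µM; nearly all actives have a fitted effect of over 50% in size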). The method, boiled down:
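Counter-screen wells were identical to the reporter wells. Cells were plated at 1,500 per well and dosed for 5 hr, then read for luminescence 30 min after CellTiter-Glo addition.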

Experiment [3] can be described thus: qHTS assay to identify small molecule antagonists of the retinoid-related orphan receptor gamma (ROR-gamma) signaling pathway - cell viability counter screen (AID 1159520). Further: nearly all actives have a fitted effect of over 50% in size. Further: potency means the concentration at half of the fitted maximal effect. The method, boiled down:
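Tet-on ROR gamma CHO cells were given compounds for 2 hr, then doxycycline hyclate at 1 uM final, and incubated 16 hr at 37 C. Viability was measured as ATP content by CellTiter-Glo luminescence.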

Experiment [4] in a line: qHTS assay to identify small molecule agonists of the AP-1 signaling pathway - cell viability counter screen (AID 1159525; calls by dose curve; further: nearly all actives have a fitted effect of over 55% in size). A digest of the protocol: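 AP-1-bla ME-180 cells in Opti-MEM with 0.5% dialyzed FBS, compound exposure 5 h at 37 C in 15-point titration. Viability read in the same wells as ATP content by CellTiter-Glo luminescence, normalised to tetra-n-octylammonium bromide and DMSO controls.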

The nature of experiment [5]: qHTS assay to identify small molecule antagonists of the retinoid acid receptor (RAR) signaling pathway - cell viability counter screen (AID 1159551). Further: nearly all actives have a fitted effect of over 35% in size. A digest of the protocol:
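Retinol-stimulated (1 uM final) C3RL4 cells, compound 6 h, 37 C; readout CellTiter-Glo luminescence (ATP) after 30 min RT incubation.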

Experiment [6] in a line: qHTS assay to identify small molecule antagonists of the estrogen related receptor (ERR) signaling pathway - cell viability counter screen (AID 1224818). Further: series mostly up to about 46 µM. The method, boiled down: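 After a 6 h pre-incubation, ERR cells were dosed by pin tool with compounds, positive/negative controls or DMSO alone. Following 17.5 h at 37 C and 30 min with CellTiter-Fluor, fluorescence was recorded.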

Experiment [7] is described as follows: qHTS assay to identify small molecule antagonists of the estrogen related receptor signaling pathway with the pleiotropic PPARgamma coactivator (PGC) cell viability counter screen (AID 1224822; further: series mostly up to about 46 µM). The method, boiled down:
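PGC/ERR cells were plated at 2,000 per well and allowed 6 h to settle before compound addition. Following 17.5 h at 37 C, CellTiter-Fluor reagent was added and fluorescence was read 30 min later.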

Experiment [8] in a line: qHTS assay to identify small molecule agonists of the vitamin D receptor (VDR) signaling pathway - cell viability counter screen (AID 743224). Further: nearly all actives have a fitted effect of over 50% in size. Further: potency means the concentration at half of the fitted maximal effect. A digest of the protocol:
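Plated VDR-bla cells (4 h, 37C) received compound, incubated 16 h, then LiveBLAzer substrate 2 h RT; CellTiter-Glo added afterwards, luminescence read at 30 min.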

The target in experiment [9] is Nuclear receptor ROR-gamma (Homo sapiens) (UniProt P51449). Kind of experiment: qHTS assay to identify small molecule antagonists of the retinoid-related orphan receptor gamma (ROR-gamma) signaling pathway (AID 1159521; further: nearly all actives have a fitted effect of over 50% in size; further: potency means the concentration at half of the fitted maximal effect). A digest of the protocol:
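Inducible-expression reporter assay: doxycycline (1 uM final) switched on RORγ in CHO cells bearing a ROR response element-luciferase construct, with test compounds present from 2 h beforehand. Decreased luminescence after 16 h defined antagonist activity.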

The target of experiment [10] is Retinoic acid receptor RXR-alpha (Homo sapiens) (UniProt P19793). Kind of experiment: qHTS assay to identify small molecule agonists of the RXR signaling pathway (AID 1159527; calls by dose curve; further: nearly all actives have a fitted effect of over 35% in size). A digest of the protocol: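 Compounds in DMSO were added to RXR-alpha-UAS-bla HEK 293T cells kept in 2% charcoal-stripped serum, and incubated 16 hr at 37 C with 5% CO2. Reporter signal came from a 2 hr B/G FRET substrate step.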
Retinoic acid receptor RXR-alpha (Homo sapiens), sequence (P19793 whole entry, looked up): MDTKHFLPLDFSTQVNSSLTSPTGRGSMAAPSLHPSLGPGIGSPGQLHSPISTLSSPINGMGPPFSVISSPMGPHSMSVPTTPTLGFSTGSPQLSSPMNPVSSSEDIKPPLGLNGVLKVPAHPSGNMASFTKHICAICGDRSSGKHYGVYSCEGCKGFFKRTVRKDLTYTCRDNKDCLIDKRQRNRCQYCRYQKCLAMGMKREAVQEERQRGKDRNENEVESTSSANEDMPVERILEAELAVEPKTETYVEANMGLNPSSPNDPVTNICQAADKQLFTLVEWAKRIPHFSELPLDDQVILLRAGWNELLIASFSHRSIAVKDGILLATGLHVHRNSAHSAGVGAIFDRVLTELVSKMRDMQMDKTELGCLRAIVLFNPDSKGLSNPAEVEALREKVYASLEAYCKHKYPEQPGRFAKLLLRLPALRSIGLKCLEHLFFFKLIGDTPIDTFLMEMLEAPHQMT

The nature of experiment [11]: qHTS assay to identify small molecule agonists of the RXR signaling pathway - cell viability counter screen (AID 1159529). Further: nearly all actives have a fitted effect of over 50% in size. Further: potency means the concentration at half of the fitted maximal effect. A digest of the protocol: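 Counter screen: CellTiter-Glo luminescence. Cells: RXR-alpha-UAS-bla HEK 293T. Medium: 2% charcoal-stripped FBS. Treatment: 16 h, 37 C. Reagent incubation: 30 min, RT.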
The nature of experiment [12]: qHTS assay to identify small molecule antagonists of the retinoic acid receptor (RAR) signaling pathway (AID 1159552; further: nearly all actives have a fitted effect of over 50% in size; further: potency means the concentration at half of the fitted maximal effect). A digest of the protocol:
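Antagonism of retinol-induced RARE reporter activity was measured in C3RL4 cells. Exposure to compounds and 1 uM final retinol lasted 6 hr at 37 C, with luminescence as endpoint.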

The nature of experiment [13]: qHTS assay to identify small molecule agonists of the retinoic acid receptor (RAR) signaling pathway (AID 1159553). Further: potency means the concentration at half of the fitted maximal effect. The method, boiled down:
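Reporter readout comes from luciferase under RARE control in C3RL4 cells; compound exposure lasts 6 hr at 37 C in 5% CO2, and luminescence is recorded following a 30 min room-temperature incubation with reagent.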

Experiment [14] can be described thus: qHTS assay to identify small molecule agonists of the estrogen related receptor (ERR) signaling pathway (AID 1224820). A digest of the protocol:
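Quantitative HTS of the LOPAC library used NTP ERR reporter cells treated 18 h at 37 C. Signal is luminescence after One-Glo addition and a 30 min room-temperature incubation.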

A short description of experiment [15]: qHTS assay to identify small molecule antagonists of the estrogen related receptor (ERR) signaling pathway from Tox21 library - cell viability counter screen (AID 1224834). Further: nearly all actives have a fitted effect of over 30% in size. Further: potency means the concentration at half of the fitted maximal effect. The method, boiled down:
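After 17.5 h of compound exposure at 37 C, ERR cells are incubated with CellTiter-Fluor for 30 min and fluorescence intensity serves as the viability measure.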

Experiment [16] is described as follows: qHTS assay to identify small molecule antagonists of the vitamin D receptor (VDR) signaling pathway - cell viability counter screen (AID 743225). Further: nearly all actives have a fitted effect of over 50% in size. Further: potency means the concentration at half of the fitted maximal effect. A digest of the protocol: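 Same-well multiplex: following 16 h treatment of HEK 293T cells carrying a UAS-driven beta-lactamase reporter with compound and agonist (3 nM final), and a 2 h FRET substrate step, CellTiter-Glo was added and luminescence read after 30 min.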

Experiment [17] can be described thus: qHTS assay to identify small molecule agonists of the AP-1 signaling pathway (AID 1159526; calls by dose curve).
A short description of experiment [18]: qHTS assay to identify small molecule antagonists of the estrogen related receptor (ERR) signaling pathway (AID 1224819). The method, boiled down:
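Luminescence readout (One-Glo, 30 min, RT) of ERR cell line after 18 h compound exposure at 37 C; cells seeded 2,000/well, pre-incubated 6 h, compounds pinned from DMSO stocks.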

In experiment [19] the test system is estrogen-related receptor alpha (ERRalpha) with PGC-1alpha coactivator, human. Kind of experiment: qHTS assay to identify small molecule antagonists of the estrogen related receptor signaling pathway with the pleiotropic PPARgamma coactivator (PGC) (AID 1224821; calls by dose curve). The method, boiled down: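 Quantitative HTS for antagonism: PGC/ERR cells received compounds after 6 h attachment and were incubated 18 h at 37 C, with luminescence (One-Glo) as the endpoint.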

Experiment [20] in a line: qHTS assay to identify small molecule agonists of the estrogen related receptor signaling pathway with the pleiotropic PPARgamma coactivator (PGC) (AID 1224823). A digest of the protocol:
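Cell-based luciferase assay in the NTP-supplied PGC/ERR line, 2,000 cells/well; 18 h compound exposure at 37 C, luminescence after One-Glo.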

As for `CCN(CC)CCCN(c1ccccc1)C1Cc2ccccc2C1`, the Potency result in experiment [1], in experiment [2], in [3], in [4], in [5] and in [6] was “inactive” throughout. For the same molecule, the Potency entry in [7] is “inactive”.

In the case of `CCOC(=O)N1CCC(=C2c3ccc(Cl)cc3CCc3cccnc32)CC1`, the Potency was 54.9 µM (active) and inactive in experiment [8]; 6.86 µM (active) and 21.1 µM (active) in experiment [9]; 54.9 µM (active) and inactive in experiment [11]; 24.3 µM (active) and 29.8 µM (active) in experiment [15]. The Potency entry in experiment [1], in experiment [2], in experiment [4], in experiment [10], in [5] and in experiment [12] was “inactive” in each case. Besides, the Potency entry in [13], in experiment [6] and in experiment [7] was “inactive” in each case. The molecule was called inactive in experiment [14].

With `Cn1cnc2ncnc(N)c21`, the Potency entry in [8], in experiment [16], in experiment [1], in experiment [3], in [9] and in experiment [4] was “inactive” throughout. Moreover, the Potency result in [17], in [10], in experiment [11], in experiment [5], in experiment [12] and in [13] was “inactive” in each case.

For `CC(C)(c1cc(Br)c(OCCO)c(Br)c1)c1cc(Br)c(OCCO)c(Br)c1`, the Potency was 38 µM (active) in [8], 47.5 µM (active) in experiment [3], 42.7 µM (active) in [11] and 42.3 µM (active) in [15]. Moreover, the Potency result in [1], in [5] and in experiment [13] was “inactive” in each case.

Turning to `CCOC(=O)C1=C(C)NC(C)=C(C(=O)OCC)C1c1ccccc1/C=C/C(=O)OC(C)(C)C`, the Potency result in [8], in experiment [10] and in [5] was “inactive” throughout. Also, the Potency in experiment [1] was 19 µM (active); in experiment [3] it was 29.8 µM (active); in [12], 29.8 µM (active); in [15] it was 29.8 µM (active).

With `CC(C)OC(=O)c1cc(C(=O)OC(C)C)cc([N+](=O)[O-])c1`, the Potency result in experiment [8], in [1], in [3], in experiment [4], in experiment [5] and in experiment [6] was “inactive” in each case. Moreover, the Potency entry in [18], in [7] and in experiment [15] was “inactive” each time. Further, the outcome in experiment [14], in [19] and in [20] was inactive.

As to `CN(C)CCOC(c1ccccc1)c1ccccc1` (tested in a mixture with another compound), the Potency entry in experiment [1], in [3], in experiment [4], in experiment [5] and in experiment [15] was “inactive” throughout.

As to `O=C(Oc1ccccc1)c1cccc(C(=O)Oc2ccccc2)c1`, the Potency entry in experiment [8], in experiment [1], in experiment [3], in experiment [9], in [4] and in experiment [5] was “inactive” throughout. In addition, the Potency result in [12], in experiment [6] and in experiment [15] was “inactive” in each case. Moreover, the Potency in experiment [13] was 0.456 µM (active).

Regarding `CCCCCCCC/C=C\CCCCCCCC(=O)OCCOC(=O)CCCCCCC/C=C\CCCCCCCC`, the Potency result in experiment [8], in experiment [16], in experiment [2], in experiment [3], in [9] and in [4] was “inactive” each time. In addition, the Potency result in experiment [17], in [10], in [11], in experiment [5], in experiment [12] and in experiment [13] was “inactive” throughout.

Consider `O=C(Nc1ccc(Cl)c(Cl)c1)c1cc(Cl)cc(Cl)c1O`, for which the Potency in experiment [8] is 1.95 µM (active); in [16] it was 2.75 µM (active); in [1], 19.5 µM (active); in experiment [3], 9.69 µM (active); in experiment [9], 2.17 µM (active); in [11] it was 19.5 µM (active). Further, the Potency in experiment [15] was 3.06 µM (active). In addition, in [12], the Potency entry was “inactive”.

Source of the values: PubChem BioAssay (Tox21).
